Results: PubChem BioAssay
Active and inactive are the calls of the source.

Tests used:
Albumin (Bos taurus) = Albumin (Bos taurus) (UniProt P02769); test: compounds binding labelled BSA control protein – biochemical, small-molecule microarray, Alexa647 label, 635/667 nm fluorescence, artefact control for SMM control protein annotation, profiling panel (AID 1118); details: BSA-A647 binding, fluorescence 635 nm, higher = more signal;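 note: score merges 667 nm emission intensity and signal-to-noise per printed compound spot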
Sequence of Albumin (Bos taurus) (P02769 whole entry, looked up): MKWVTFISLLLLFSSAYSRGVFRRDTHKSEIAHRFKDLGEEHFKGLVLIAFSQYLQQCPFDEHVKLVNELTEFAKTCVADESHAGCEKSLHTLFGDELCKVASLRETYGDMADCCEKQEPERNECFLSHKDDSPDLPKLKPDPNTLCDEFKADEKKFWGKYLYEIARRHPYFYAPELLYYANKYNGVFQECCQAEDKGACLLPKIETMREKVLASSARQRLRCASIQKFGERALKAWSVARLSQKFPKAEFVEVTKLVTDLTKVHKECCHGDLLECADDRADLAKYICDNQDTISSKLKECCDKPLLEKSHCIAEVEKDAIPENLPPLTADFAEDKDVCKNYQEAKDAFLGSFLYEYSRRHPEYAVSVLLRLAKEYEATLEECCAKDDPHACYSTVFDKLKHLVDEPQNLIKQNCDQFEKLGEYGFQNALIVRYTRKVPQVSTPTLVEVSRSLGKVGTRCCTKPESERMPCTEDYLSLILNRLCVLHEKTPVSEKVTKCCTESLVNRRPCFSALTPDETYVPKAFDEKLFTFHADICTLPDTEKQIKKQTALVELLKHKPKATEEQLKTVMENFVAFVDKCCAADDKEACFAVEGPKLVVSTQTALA

[1] = probe aXIP binding to arrayed compounds – biochemical, NeuroSMM set, 635/667 nm fluorescence, primary screen (AID 1119); details: small-molecule microarray, higher = more signal, called active from +8 up or from −8 down;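 note: probe is the protein aXip251-270 applied at 1 µg/mL to compound-printed slides; binding of probe to printed compounds measured as 667 nm fluorescence plus signal to noise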
[2] = probe aNOTCH3 binding on compound microarray – biochemical, small-molecule microarray, 635/667 nm fluorescence, primary screen (AID 1120); details: higher = more signal;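 note: probe is a biotin-tagged antibody raised against NOTCH3 rather than NOTCH3 protein; score merges spot fluorescence near 667 nm with spot signal to noise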
[3] = probe aNOTCH2 binding on compound microarray – biochemical, small-molecule microarray, 635/667 nm fluorescence, primary screen (AID 1121); details: higher = more signal;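 note: score merges feature fluorescence read at 667 nm with its signal to noise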
[4] = target: Carbonic anhydrase 2 (Homo sapiens) (UniProt P00918); test: compounds binding carbonic anhydrase 2 – biochemical, small-molecule microarray, Alexa647-labelled CAII, profiling panel (AID 1122); details: CAII-A647 binding fluorescence, higher = more signal
[5] = COS7 lysate on small-molecule microarray, probe aHis, 635 nm (AID 1123); details: COS7 cell lysate, fluorescence, higher = more signal;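 note: z-score combines 667nm fluorescence intensity with signal-to-noise per printed compound spot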
[6] = probe aLAP1 signal on lysate-treated microarray – cell lysate, small-molecule microarray, COS7 lysate, primary screen (AID 1124); details: probe aLAP1, fluorescence, higher = more signal;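 note: lysate comes from COS7 cells expressing LAP1 and is applied at 0.3 µg/mL; score merges spot fluorescence near 667 nm with signal-to-noise over triplicate slides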
Sam68 (KHDRBS1) = test: compounds binding KHDRBS1 protein – biochemical, small-molecule microarray, 635 nm fluorescence, primary screen (AID 1125); details: higher = more signal;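 note: score merges 667 nm channel intensity with signal to noise over triplicate slides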
[7] = tested on: Chordin-like protein 2 (CHRDL2); test: compounds binding chordin-like 2 – biochemical, small-molecule microarray, 635 nm fluorescence, primary screen (AID 1126); details: fluorescence 635 nm, higher = more signal;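 note: printed compound slides probed with Chrdl2 protein at 4 µg/mL for 1 h at 4 C; score merges 667 nm emission intensity with signal to noise over three replicate slides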
[8] = target: Concanavalin-A (Canavalia ensiformis) (UniProt P02866); test: compounds binding concanavalin A lectin – biochemical, small-molecule microarray, Alexa647 label, 635 nm, artefact control for SMM control protein annotation, primary screen (AID 1127); details: ConA-A647 binding fluorescence, higher = more signal;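 note: z combines 667 nm emission intensity with signal-to-noise across three replicate slides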
Sequence of Concanavalin-A (Canavalia ensiformis) (P02866 whole entry, looked up): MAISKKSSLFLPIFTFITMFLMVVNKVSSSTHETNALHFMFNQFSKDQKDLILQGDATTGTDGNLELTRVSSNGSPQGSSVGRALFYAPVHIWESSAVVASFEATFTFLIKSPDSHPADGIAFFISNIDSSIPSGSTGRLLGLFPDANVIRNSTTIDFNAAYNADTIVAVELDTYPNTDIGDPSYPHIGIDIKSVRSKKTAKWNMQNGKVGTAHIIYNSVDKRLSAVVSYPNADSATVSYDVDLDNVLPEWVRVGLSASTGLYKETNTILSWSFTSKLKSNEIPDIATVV

[9] = compounds binding Alexa647 anti-His antibody – biochemical, small-molecule microarray, 635 nm fluorescence, artefact control for SMM control protein annotation, primary screen (AID 1128); details: higher = more signal;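 note: score merges feature fluorescence with signal-to-noise for each printed compound spot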
[10] = tested on: Human papillomavirus type 1a E7 protein (residues 1-88); test: HPV1a E7 small-molecule binders, primary screen, biochemical, small-molecule microarray, residues 1-88, 635 nm (AID 1129); details: small-molecule microarray binding, fluorescence 635 nm; higher = more signal
[11] = target: Focal adhesion kinase 1 (Homo sapiens) (UniProt Q05397); test: PTK2 protein binding on printed compound slides – biochemical, small-molecule microarray, 635/667 nm fluorescence, BSA, DTT, primary screen (AID 1130); details: 635 nm fluorescence, higher = more signal;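 note: composite of spot emission at 667 nm and signal to noise over triplicate slides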
Sequence of Focal adhesion kinase 1 (Homo sapiens) (Q05397 whole entry, looked up): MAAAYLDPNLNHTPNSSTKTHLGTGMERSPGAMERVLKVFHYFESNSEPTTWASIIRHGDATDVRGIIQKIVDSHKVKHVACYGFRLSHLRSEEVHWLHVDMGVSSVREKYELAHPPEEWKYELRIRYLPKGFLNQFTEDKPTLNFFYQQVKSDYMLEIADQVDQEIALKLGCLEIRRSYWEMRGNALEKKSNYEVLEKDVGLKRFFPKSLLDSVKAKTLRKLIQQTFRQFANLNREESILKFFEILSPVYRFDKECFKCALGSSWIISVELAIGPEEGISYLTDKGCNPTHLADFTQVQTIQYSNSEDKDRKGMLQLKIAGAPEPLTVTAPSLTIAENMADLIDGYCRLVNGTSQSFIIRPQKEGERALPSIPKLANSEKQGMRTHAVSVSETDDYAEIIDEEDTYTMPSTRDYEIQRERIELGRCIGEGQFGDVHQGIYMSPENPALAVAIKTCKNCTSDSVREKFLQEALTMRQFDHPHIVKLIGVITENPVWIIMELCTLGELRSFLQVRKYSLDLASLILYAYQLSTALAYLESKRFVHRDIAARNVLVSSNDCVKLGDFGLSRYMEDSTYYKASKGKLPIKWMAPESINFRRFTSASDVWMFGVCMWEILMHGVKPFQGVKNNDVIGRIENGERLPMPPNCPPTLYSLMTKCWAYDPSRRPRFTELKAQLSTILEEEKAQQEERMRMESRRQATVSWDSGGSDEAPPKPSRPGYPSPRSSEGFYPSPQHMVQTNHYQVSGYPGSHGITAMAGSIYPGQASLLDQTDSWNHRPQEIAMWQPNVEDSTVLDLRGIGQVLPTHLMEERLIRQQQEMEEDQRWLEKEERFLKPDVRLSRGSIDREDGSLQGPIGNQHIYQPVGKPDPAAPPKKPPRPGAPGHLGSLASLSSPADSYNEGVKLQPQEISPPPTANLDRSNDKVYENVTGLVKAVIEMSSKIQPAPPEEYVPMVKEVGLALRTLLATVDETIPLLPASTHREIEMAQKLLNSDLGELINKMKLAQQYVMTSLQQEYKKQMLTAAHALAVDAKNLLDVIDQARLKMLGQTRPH

[12] = tested on: Fibrinogen (Alexa647-labelled); test: Alexa647-fibrinogen binding to printed small molecules – biochemical, small-molecule microarray, 635/667 nm fluorescence, artefact control for SMM control-protein annotation, profiling panel (AID 1131); details: fibrinogen-A647 binding fluorescence, higher = more signal;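 note: z-score merges 667 nm fluorescence with per-spot signal-to-noise over triplicate slides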
[13] = target: Follistatin (Homo sapiens) (UniProt P19883); test: FST protein binding to printed compounds – biochemical, small-molecule microarray, 635/667 nm fluorescence, primary screen (AID 1132); details: 635 nm fluorescence, higher = more signal
Sequence of Follistatin (Homo sapiens) (P19883 whole entry, looked up): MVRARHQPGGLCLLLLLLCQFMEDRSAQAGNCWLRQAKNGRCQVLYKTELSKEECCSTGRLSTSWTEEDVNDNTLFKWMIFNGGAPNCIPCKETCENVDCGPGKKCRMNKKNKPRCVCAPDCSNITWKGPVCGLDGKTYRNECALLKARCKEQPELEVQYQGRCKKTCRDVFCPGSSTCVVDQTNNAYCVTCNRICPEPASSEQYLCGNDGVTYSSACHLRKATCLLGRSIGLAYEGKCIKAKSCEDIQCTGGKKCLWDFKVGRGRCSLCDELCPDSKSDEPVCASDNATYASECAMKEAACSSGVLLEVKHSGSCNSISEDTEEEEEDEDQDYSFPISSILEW

[14] = target: Fibroblast growth factor 2 (Homo sapiens) (UniProt P09038); test: basic fibroblast growth factor binding to printed compounds – biochemical, small-molecule microarray, 635/667 nm fluorescence, primary screen (AID 1133); details: FGF2, fluorescence 635/667, higher = more signal
Sequence of Fibroblast growth factor 2 (Homo sapiens) (P09038 whole entry, looked up): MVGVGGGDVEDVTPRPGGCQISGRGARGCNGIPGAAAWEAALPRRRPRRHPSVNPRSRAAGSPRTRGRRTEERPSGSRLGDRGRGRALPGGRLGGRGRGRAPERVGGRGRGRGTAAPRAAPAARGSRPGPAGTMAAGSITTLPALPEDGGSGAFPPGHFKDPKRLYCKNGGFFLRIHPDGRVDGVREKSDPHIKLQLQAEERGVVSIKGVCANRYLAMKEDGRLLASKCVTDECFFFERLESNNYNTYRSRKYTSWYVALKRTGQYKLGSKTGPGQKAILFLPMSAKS

[15] = JC-1 mitochondrial potential readout, lung cancer cells – cell-based, A549, JC-1 fluorescence, basal, 24 h, 100 nL, profiling panel (AID 1138); details: higher = more signal;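 note: A549 lung adenocarcinoma cells under basal conditions with no added stimulus; test concentration not given here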
Lefty1 = Lefty1 protein binding to printed compounds – biochemical, small-molecule microarray, 635/667 nm fluorescence, primary screen (AID 1139); details: fluorescence 635/667, higher = more signal
[16] = tested on: wheat germ agglutinin (Triticum aestivum), Alexa647-labelled; test: Alexa647-WGA lectin binding to printed small molecules – biochemical, small-molecule microarray, 635/667 nm fluorescence, artefact control for SMM control-protein annotation, profiling panel (AID 1140); details: WGA-A647 binding, 635 nm fluorescence, higher = more signal;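 note: score merges 667 nm feature emission with signal to noise over triplicate slides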
[17] = target: Luciferin 4-monooxygenase (Photinus pyralis) (UniProt P08659); test: inhibition of purified Photinus pyralis luciferase – biochemical, luminescence, purified enzyme, 2006 set, primary screen (AID 1141); details: purified firefly luciferase, SteadyGlo luminescence, 30 min; higher = more signal, called active from +8 up or from −8 down;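 note: cell-free assay with purified firefly luciferase at 100 ng per well in PBS; test concentration not given here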
Sequence of Luciferin 4-monooxygenase (Photinus pyralis) (P08659 whole entry, looked up): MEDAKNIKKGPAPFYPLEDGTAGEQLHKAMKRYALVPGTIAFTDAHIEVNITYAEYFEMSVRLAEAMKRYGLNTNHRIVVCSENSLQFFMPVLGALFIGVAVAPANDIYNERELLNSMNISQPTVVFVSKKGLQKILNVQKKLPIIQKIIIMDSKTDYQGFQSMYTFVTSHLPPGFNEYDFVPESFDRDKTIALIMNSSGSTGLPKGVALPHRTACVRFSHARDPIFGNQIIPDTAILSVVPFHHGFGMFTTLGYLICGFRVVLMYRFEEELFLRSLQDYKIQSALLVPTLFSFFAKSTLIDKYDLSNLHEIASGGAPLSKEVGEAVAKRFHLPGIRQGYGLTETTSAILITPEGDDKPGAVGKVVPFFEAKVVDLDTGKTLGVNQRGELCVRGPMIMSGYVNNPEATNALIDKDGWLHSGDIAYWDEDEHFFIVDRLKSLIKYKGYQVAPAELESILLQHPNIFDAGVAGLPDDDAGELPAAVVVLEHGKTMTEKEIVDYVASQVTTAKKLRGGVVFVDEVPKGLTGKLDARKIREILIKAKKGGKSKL

Row | Compound | composite z-score (Albumin (Bos taurus)) | composite Z-score [1] | composite z-score [2] | composite z-score [3] | composite z-score [4] | composite z-score [5] | composite z-score [6] | composite z-score (Sam68 (KHDRBS1)) | composite z-score [7] | composite z-score [8] | composite z-score [9] | composite z-score [10] | composite z-score [11] | composite z-score [12] | composite z-score [13] | composite z-score [14] | z-score [15] | composite z-score (Lefty1) | composite z-score [16] | z-score [17]
1 | CCOC(=O)C[C@H]1[C@H](OC(=O)Cc2ccc3c(c2)OCO3)[C@@H](NC(=O)CC(C)C)c2cc(OCCCO)ccc2N1C(=O)Cc1ccc(OC)cc1 | 0.779 | -0.867 (inactive) | -0.0328 | -0.0288 | 0.0138 | 0.775 | 0.166 | 0.282 | -0.226 | -0.622 | -0.114 | 0.0383 | -0.224 | 0.641 | -0.123 | 0.11 | 0.903 | -0.194 | 0.62 | -1.91 (inactive)
2 | Cc1ccc(S[C@]2(C(=O)NCC(F)(F)F)CC(=O)N(Cc3ccccc3)[C@@H]2c2ccc(CO)cc2I)cc1 | 0.132 | 0.184 (inactive) | -0.212 | -0.183 | 0.679 | 1.21 | 1.57 | 0.0687 | -0.151 | -0.203 | 0.905 | 0.676 | -0.315 | 0.0957 | -0.0488 | -0.177 | 0.16 | -0.779 | 0.626 | 0.424 (inactive)
3 | CCOC(=O)C[C@H]1[C@H](OC(=O)c2ccc(C(=O)c3ccccc3)cc2)[C@@H](NC(=O)Cc2ccc(OC)cc2)c2cc(OCCCO)ccc2N1C(=O)c1ccccc1 | 0.585 | 0.324 (inactive) | 0.0203 | -0.0877 | 0.188 | 0.409 | -0.0137 | 0.428 | -0.0656 | 0.278 | 0.305 | 0.498 | 0.15 | 0.157 | -0.17 | 0.23 | 1.14 | 0.162 | -0.337 | 0.449 (inactive)
4 | C[C@@H]1ON(c2ccc(C(=O)OC(C)(C)C)cc2)[C@H](c2ccc(O)cc2)[C@H]1C(=O)N1C(=O)OC[C@H]1Cc1ccccc1 | 0.31 | 0.522 (inactive) | 0.0836 | -0.0449 | 0.217 | 0.58 | 0.581 | 1.31 | 0.448 | 1.03 | 0.249 | 1.03 | 0.437 | 0.584 | 0.472 | 0.382 | -1.49 | 1.29 | 0.828 | -0.416 (inactive)
5 | CCCCO[C@H]1C[C@H]2C(I)=C[C@@H]1C(=O)[C@]21CO1 | -0.369 | -0.014 (inactive) | -0.0311 | -0.25 | -0.302 | -0.196 | -0.287 | -0.414 | 0.377 | 0.267 | 1.74 | -0.522 | 0.047 | -0.886 | 0.145 | 0.129 | 0.258 | 0.351 | -0.164 | 0.274 (inactive)
6 | O=C1N(Cc2ccccc2)Cc2ccccc2[C@@H]2OC(c3ccc(OCCCO)cc3)=N[C@]12CCS(=O)(=O)c1ccccc1 | -0.0561 | 1.52 (inactive) | 0.0876 | 0.0607 | 0.484 | 2.23 | 0.0984 | 1.25 | 0.068 | 0.888 | 0.624 | 1.19 | 0.389 | 0.768 | 0.953 | 1.4 | -0.461 | -0.0333 | 1.04 | -0.929 (inactive)
7 | CC(C)(C)N1CC=CC23O[C@@H]4C=CCOC(=O)[C@@H]4[C@H]2C(=O)N(CCCCCCO)[C@@H]3C1=O (stereo not given in full) | 0.277 | 0.395 (inactive) | -0.359 | -0.112 | 0.879 | -0.112 | 0.483 | -0.551 | -0.677 | -0.375 | 0.184 | -0.184 | 0.527 | -1.52 | -1.42 | -0.877 | -0.12 | -0.447 | 0.132 | -0.234 (inactive)
8 | C=C(/C(=C/C[C@H](OC(=O)c1ccncc1)c1ccc(CO)o1)c1cc(C(=O)OC)ccc1OC)C(C)C | 0.0703 | -0.442 (inactive) | -0.0414 | -0.116 | 0.541 | 1.4 | 0.285 | 1.05 | 0.85 | 0.557 | 2 | 1.02 | -0.0585 | 0.448 | 1.07 | 1.21 | -0.432 | 1.14 | 0.433 | -1.32 (inactive)
9 | COC(=O)[C@@]1(Cc2ccc(OC)cc2)[C@H]2c3cc(C(=O)N(C)C)n(Cc4ccc(Cl)c(C(F)(F)F)c4)c3C[C@H]2CN1C(=O)c1ccccc1 | 0.962 | 0.579 (inactive) | 0.406 | 0.29 | 0.377 | 2.65 | 0.0516 | 1.26 | -0.763 | 0.952 | 1.99 | 1.22 | 0.71 | 0.982 | 0.655 | -0.451 | 0.0187 | -0.68 | 1.22 | 1.65 (inactive)
10 | CC1=C[C@@]2(CO)C(=O)[C@]3(CO3)[C@@H]1[C@H]1[C@]2(C)C=C(CO)C(=O)[C@]12CO2 | -0.123 | 0.817 (inactive) | 0.112 | -0.0795 | 0.497 | -0.255 | -0.274 | 0.369 | 0.397 | 0.301 | 0.0455 | -0.0634 | 0.206 | -0.403 | 0.443 | 0.165 | 0.173 | 0.381 | 0.207 | 0.538 (inactive)
